A selection: hits, their analogues and other compounds. The true share with any hit is near 0.9%.
Rhodamine autofl – qHTS Assay for Spectroscopic Profiling in Rhodamine Spectral Region | Rhodamine-region fluorescence, 547/598 nm, Tris buffer; active compounds read high | 59,000 tested, 0.05% active | max dye-equivalent concentration, M; in the data active means max dye-equivalent concentration above about 11 nM; inconclusive means between about 1.1 nM and that limit
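Read-out is relative fluorescence at 547 nm excitation and 598 nm emission, expressed as dye-equivalent concentration using rhodamine standards on every plate. Each compound was profiled across a concentration series after 15 min in 100 mM Tris, pH 8.0.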
Texas Red fluor – qHTS Assay for Spectroscopic Profiling in Texas Red Spectral Region; Compound fluorescence, Texas Red channel, 547/618 nm; active compounds read high; max dye-equivalent concentration, M; 59,000 tested, 0.06% active; in the data active means max dye-equivalent concentration above about 10 nM; inconclusive means between about 1.1 nM and that limit
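qHTS profiling of intrinsic compound fluorescence; 100 mM Tris pH 8.0; 15 min RT; ex 547 / em 618 nm; response expressed as Texas Red dye-equivalent concentration from six-point plate standard.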
Fluorescein autfl – qHTS Assay for Spectroscopic Profiling in Fluorescein Spectral Region; AID 593, 2007; max fluorescein-equivalent concentration, M; 59,000 tested, 0.91% active; Compound autofluorescence, 480/540 nm, fluorescein-equivalent; active compounds read high; in the data active means max fluorescein-equivalent concentration above about 10 nM; inconclusive means between about 1.1 nM and that limit
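Compounds (23 nL) in 100 mM Tris pH 8.0, 15 min at room temperature, then fluorescence read at 480 nm excitation/540 nm emission. Signal converted to fluorescein-equivalent concentration from an on-plate fluorescein standard curve.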
Resorufin fluor – qHTS Assay for Spectroscopic Profiling in Resorufin Spectral Region; Compound fluorescence, resorufin region 547/598 nm, buffer; active compounds read high; max dye-equivalent concentration, M; 59,000 tested, 0.04% active
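Intrinsic fluorescence profiled in the resorufin window (ex 547 nm, em 598 nm) after 15 min at room temperature in pH 8.0 Tris buffer (100 mM); responses normalized against a six-point resorufin standard series as dye-equivalent concentration.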
A488 autofl – qHTS Assay for Spectroscopic Profiling in A488 Spectral Region; compound autofluorescence, A488 spectral region, dye equivalency; Compound Type: qHTS ECL - MLSMR; max dye equivalency, M; 59,000 tested, 0.1% active; AID 591, 2007
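Compound autofluorescence was read in 100 mM Tris pH 8.0 after 15 min at room temperature, ex 480 nm/em 540 nm. Intensities were converted to A488 dye-equivalent concentration using an on-plate six-point A488 standard curve.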
A647 autofl – qHTS Assay for Spectroscopic Profiling in A647 Spectral Region; Compound fluorescence, A647 channel (570/671 nm), Tris buffer; AID 592, 2007; 59,000 tested, under 10 active; max dye-equivalent concentration, M;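 further: values scaled relative to a standard on each plate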
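Tris 100 mM pH 8.0; cpd + A647 stds pin-transferred; 15 min RT; CCD imager, ex 570/em 671. Output = A647-equivalent conc. per cpd conc.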
The depositor's hits bear a star; i = inactive; ? = inconclusive; ! = not active in a repeat. Unless noted, how the calls were made is not given here.

SMILES	Rhodamine autofl	Texas Red fluor	Fluorescein autfl	Resorufin fluor	A488 autofl	A647 autofl
O=C1CC(/C=C/c2ccco2)=Nc2ccccc2N1	i	?	3.6e-08M*	i	?	2.2e-08
Nc1c(C(=O)Nc2ccccc2)sc2nc(-c3ccco3)ccc12	i	?	1.6e-08M*	i	i	6.2e-09
CCCCCC[C@@H]([C@H](C)O)n1cnc2c(N)ncnc21	i	?	?	i	i	1.2e-09
COc1cc([C@@H]2[C@H]3CN(C)CC=C3C(C#N)=C(N)C2(C#N)C#N)cc2c1OCO2	i	i	1.1e-08M*	i	i	5.1e-08
COc1ccc(-n2c(=O)c(CCc3ccccc3)nc3cnc(N4CCN(C)CC4)nc32)cc1	i	i	1.2e-08M*	i	i	1e-09
CCNc1ncc2nc(CCc3ccccc3)c(=O)n(CCC#N)c2n1	i	i	i	i	i	1e-09
Cc1nc2ccc(Cl)cc2nc(C)/c1=N\O	i	?	1.1e-07M*	i	?	1.1e-08
CCN(CC)c1ccc2cc(C(=O)Nc3cccnc3N3CCOCC3)c(=O)oc2c1	i	i	4e-08M*	i	?	1.6e-08
COCCn1c(=O)c(C)nc2cnc(Nc3cccc(OC)c3)nc21	i	i	i	i	i	1e-09
Fc1ccc(Br)cc1C1C=C(c2ccc(Br)s2)Nc2ncnn21 (stereo not given)	i	i	?	i	i	3.4e-09
CN(Cc1ccco1)c1cc(-c2ccc3c(c2)OCO3)ncn1	i	i	i	i	i	5.4e-09
Cc1cc2c(cc1C)NC(c1c(C)n(C)n(-c3ccccc3)c1=O)C1=C(CC(C)(C)CC1=O)N2 (stereo not given)	i	?	4.3e-08M*	i	?	6e-09
COCCn1c(=O)c(-c2ccc(OC)cc2)nc2cnc(Nc3cccc(OC)c3)nc21	i	i	1e-08M*	i	i	3.4e-09
CCOc1ccc(C2C=C(c3ccc(C)cc3)Nc3ncnn32)cc1 (stereo not given)	i	?	1.5e-08M*	i	i	5.4e-09
COc1cccc(Cn2c(=O)c(-c3cccc(Cl)c3)nc3cncnc32)c1	i	i	i	i	i	1e-09
COc1ccccc1NC(=O)c1cc2ccccc2o/c1=N\O	i	i	?	i	i	4.4e-08
COC(=O)C1=CO[C@@H](C)[C@H]2CN3CCc4c([nH]c5ccccc45)[C@@H]3C[C@H]12	i	i	1e-08M*!	i	i	1.9e-09
OCCNc1ncnc2c1ncn2[C@@H]1O[C@@H](CO)[C@H](O)[C@@H]1O	i	i	i	i	i	1e-09
COc1cc(C(=O)N(CCc2ccccc2)C2CC3CCC(C2)N3C)cc(OC)c1OC (stereo not given)	i	?	i	i	i	6.2e-09
O=C1c2cccc3c(N4CCCCC4)ccc(c23)C(=O)N1c1ccccn1	i	i	2.7e-07M*	i	1.3e-08M*	2.3e-09
COc1ccc2nc(N3CCC(C)CC3)c(C#N)cc2c1	i	i	?	i	i	1e-09
